# Compound activity from PubChem BioAssay.
# ALOX12 inhib: 12-hLO (ALOX12) enzyme inhibition; P18054; purified 12-hLO, xylenol orange hydroperoxide absorbance; Potency, µM (highest dose often 57.1 µM), without a hit: at the highest dose activity change, negative = inhibition, usual class: inhibitors; 150,000 tested, 0.12% active; note: potency is the fitted concentration of half-maximal effect; nearly all actives have a fitted effect of over 55% in size
#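 Xylenol orange chromogenic assay: hydroperoxide from 12hLO oxidises Fe(II), giving red-shifted Fe(III)-XO absorbance. Conditions: 150 nM enzyme, 40 uM arachidonic acid, 25 mM Hepes pH 7.0, 0.01% Triton X-100, 30 min, room temperature.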
# GLA inh pH 4.5: inhibitors of human alpha-galactosidase A at pH 4.5 | P06280 | purified enzyme, 4-MU-alpha-Gal fluorescence, pH 4.5 | activity change, negative = inhibition, % at 105 µM | 230,000 tested, under 10 active | AID 1467;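 note: 0% = full activity with enzyme and -100% = basal without enzyme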
# Target sequence (P06280 whole entry, looked up): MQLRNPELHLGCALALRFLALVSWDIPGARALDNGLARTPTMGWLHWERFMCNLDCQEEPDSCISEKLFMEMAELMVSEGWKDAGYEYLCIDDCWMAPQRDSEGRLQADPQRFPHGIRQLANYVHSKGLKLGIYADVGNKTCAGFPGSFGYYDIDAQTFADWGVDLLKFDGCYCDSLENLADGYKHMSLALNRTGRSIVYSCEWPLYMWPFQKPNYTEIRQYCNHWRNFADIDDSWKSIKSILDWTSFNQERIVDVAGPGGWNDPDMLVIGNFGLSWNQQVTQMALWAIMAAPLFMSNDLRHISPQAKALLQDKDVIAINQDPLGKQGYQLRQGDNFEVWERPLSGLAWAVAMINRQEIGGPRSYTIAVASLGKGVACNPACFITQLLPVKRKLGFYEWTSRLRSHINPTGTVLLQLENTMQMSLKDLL
# ALDH1A1 inh: inhibitors of human aldehyde dehydrogenase 1A1; P00352; Purified ALDH1A1, NADH fluorescence, propionaldehyde substrate; Potency, µM (top dose mostly 75.3 µM), inactives show at the top dose activity, negative = inhibition, most hits filed as inhibitors; 220,000 tested, 7.3% active; AID 1030; active = well fitted inhibition curve with a large enough effect, not every such curve was filed as active; inconclusive = small, poorly fitted or top-dose-only effect, or another doubt; inactive = no such curve, though single readings can be large or run the other way;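 note: potency is the fitted concentration of half-maximal effect; plate controls were no enzyme wells and a reference inhibitor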
# HPGD block: HPGD (human) dehydrogenase inhibition | P15428 | 150,000 tested, 4.3% active | purified HPGD, NADH fluorescence kinetic, PGE2 substrate | Potency, µM, without a hit: top-dose activity change, negative = inhibition, hits mostly inhibitors | AID 894; active = well fitted inhibition curve with a large enough effect, not every such curve was filed as active; inconclusive = small, poorly fitted or top-dose-only effect, or another doubt; inactive = no such curve, though single readings can be large or run the other way; note: potency is the fitted concentration of half-maximal effect
#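 20 nM HPGD preincubated 15 min at room temperature with compound in 50 mM Tris-HCl pH 8, 0.01% Tween 20. Started with 1 mM NAD+ and 30 uM prostaglandin E2; NADH fluorescence (360/450 nm) read 5 times over 30-s intervals, last minus first.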
# aGal spleen mod: alpha-galactosidase A (human) modulation; 240,000 tested, 0.008% active; human spleen homogenate, 4MU-alpha-Gal fluorescence, 40 min; P06280; Potency, µM (top dose mostly 80 µM), without a hit: top-dose activity change, negative = inhibition, actives largely listed as inhibitors;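 note: potency is the fitted concentration of half-maximal effect; 0% = enzyme with vehicle and -100% = no enzyme basal signal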
#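 qHTS titration in buffer at pH 5.0. Alpha-galactosidase activity in spleen homogenate was measured via 4-methylumbelliferone release from 1 mM fluorogenic substrate after 40 min at 37C and a pH 10 stop. AC50 came from Hill fits of control-normalized data.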
# PNC inhibitor: blocks assembly of the perinucleolar compartment; PC3M PTB-GFP, PNC prevalence imaging, 16 h; hits give low values; activity change (PNC), negative = inhibition, % at 10 µM; 140,000 tested, 3.1% active;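 active = readout at or below -70, meaning at least 70% loss of cells showing the perinucleolar compartment, a nuclear body marking cancer cells; inconclusive = readout between -30 and a set limit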;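 note: plate controls were DMSO wells for no effect and camptothecin positive control wells for full effect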
#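 Read-out is percentage of cells bearing a perinucleolar compartment, from automated 20x imaging of fixed, Hoechst-stained PC3M PTB-GFP cells. Cells were seeded 4 h, then exposed 16 h to compound (23 nl of library stock) in duplicate plates.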
# The depositor's hits bear a star; ? = inconclusive; . = not tested or not shown; [ ] = another dose, or the depositor's remark. Compounds with a hit are over-represented: about 10% of the library has one in this group of screens. Unless noted, calls come from the whole dose curve; as a rule, active = well fitted curve in the direction sought with a large enough effect; inconclusive = small, poorly fitted or top-dose-only effect, or another doubt; inactive = no such curve, though single readings can be large; an effect the other way counts as inactive or inconclusive. Unless noted, % is set by controls: 0 for no effect and ±100 for the full control effect.
SMILES,ALOX12 inhib,GLA inh pH 4.5,ALDH1A1 inh,HPGD block,aGal spleen mod,PNC inhibitor
COC(=O)c1nn2c(C(F)(F)F)cc(-c3ccc(Br)o3)nc2c1Br,-12.3%,4.9,14.1µM*,-7.7%,-8.4%,-17.9
COC(=O)c1c(NC(=O)CN2CCN(Cc3ccc4c(c3)OCO4)CC2)sc(C)c1C,-12.3%,-3.4,12.6µM*,-9.3%,2.9%,32.2
Cc1ccc(C(=O)NCCCC(=O)O)o1,5.3%,0.5,9.8%,-3.5%,6.1%,?
Cc1ccc2c(c1)NC(c1cccs1)C1=C(CC(C)(C)CC1=O)N2 (stereo not given),.,-2.3,1.0%,.,-1.6%,.
Cn1c(SCC(=O)Nc2ccc3c(c2)oc2ccccc23)nnc1-c1ccccc1,-3.5%,-0.6,25.1µM*,-7.3%,0.7%,5.0
CC(C)[C@@H](CC(=O)N[C@@H]1CCCC[C@H]1C(=O)N[C@H](CC(=O)N[C@@H](CCC(=O)O)CC(=O)O)Cc1c[nH]c2ccccc12)NC(=O)C[C@H](Cc1ccccc1)NC(=O)[C@@H]1CCCC[C@H]1N,-4.6%,-1.6,-12.8%,-9.6%,-10.8%,.
CN(C)c1nc(-c2cccnc2)nc2ccccc12,.,.,?,.,28.2µM*,.
O=C(CSc1nnc(-c2cccnc2)n1-c1ccc(SC(F)F)cc1)N1CCCc2ccccc21,2.0%,4.4,20µM*,-2.0%,-2.0%,27.7
Cc1ccc(C)c2[nH]c(=O)c(C(c3nnnn3C(C)(C)C)N3CC=C(c4ccc(F)cc4)CC3)cc12 (stereo not given),-3.2%,-0.9,?,-21.9%,-5.8%,?
COc1ccc(CN(C(=O)c2cccc(OC)c2)C2CCS(=O)(=O)C2)cc1 (stereo not given),.,-4.1,.,.,-3.8%,.
COc1ccc(S(=O)(=O)N2CCOCC2)cc1NC(=O)CSc1n[nH]c(C(C)C)n1,.,3.3,25.1µM*,.,-2.5%,.
S=c1[nH]cc(-c2ccccc2)[nH]1,.,12.2,.,.,17.8%,.
COCC(=O)N1CCc2nc(COc3ccccc3)c3c(c2C1)CO[C@@H](C)C3,4.7%[11.4 µM],-0.8,-1.4%[13.5 µM],-9.9%,-4.3%[17.5 µM],.
Cc1ccc(Nc2nnc(SCC(=O)NCCN3C(=O)CSC3=O)s2)cc1C,-3.8%,-11.3,17.8µM*,.,3.0%,?
Cc1nn(Cc2ccccc2)c(Cl)c1C(=O)OCc1nnc(-c2ccc(Cl)cc2)o1,-19.6%,-5.1,1.8%,-19.0%,-0.3%,-7.5
CCOc1ccc(OCc2ccc(C(=O)NCC3CCCO3)o2)cc1 (stereo not given),3.3%,1.8,-11.8%,-29.1%,2.6%,2.7
Cc1occc1C(=O)Nc1cccc([N+](=O)[O-])c1,-3.4%,9.0,1.3%,-6.3%,-0.7%,9.3
O=C(O)c1ccccc1-n1c(-c2ccccc2)cc2c1CCCC2=O,.,-4.6,-3.5%,.,6.2%,.
COc1ccc(CCN2C(=NC(=O)C(C)C)SC3CS(=O)(=O)CC32)cc1OC (stereo not given),.,-4.4,.,.,-6.3%,.
O=C(c1ccc(Cc2nc3ccccc3[nH]2)cc1)N1CCOCC1,-2.1%,.,-4.9%,-7.2%,.,.
COc1cccc(C(=O)N/N=c2\oc3c(OC)cccc3cc2C(=O)NCc2ccccc2)c1,-1.8%,3.2,0.316µM*,-2.2%,7.2%,18.9
Cc1cc2nc(C3CCN(CC4COc5ccccc5O4)CC3)[nH]c2cc1C (stereo not given),-26.3%,-3.9,-11.5%,-3.0%,8.0%,-82.3*
Clc1ccc(CSc2nnc(CN3CCOCC3)n2-c2ccccc2)cc1Cl,-3.6%,-3.6,17.8µM*,-4.4%,2.0%,18.2
Cc1cc(C)nc(-n2nc(C)cc2NC(=O)CN2CCC(C)CC2)n1,-6.6%,-18.6,3.55µM*,0.8%,-4.7%,17.1
Cc1cccc(N(C(=O)Nc2ccccc2)C2=NCC(C)S2)c1 (stereo not given),2.2%,-3.6,-2.7%,17.8µM*,4.8%,9.1
COc1cc(C2Nc3ccccc3C(=O)N2c2ccc3c(c2)OCCO3)ccc1OCC(C)C (stereo not given),-11.2%,-11.5,?,?,-6.6%,11.8
Cc1ccc(N2NC(C)(c3cccs3)NC2=S)cc1 (stereo not given),?,-7.9,17.8µM*,-21.2%,4.7%,32.0
CC(=O)NNC(=S)NC(=O)c1ccccc1,.,4.1,17.8µM*,.,-1.1%,.
O=CN1CCN(C(C(=O)NC2CCCCC2)c2cc3c(cc2[N+](=O)[O-])OCO3)CC1 (stereo not given),.,-2.5,5.01µM*,.,5.0%,.
